Experimental findings from PubChem BioAssay AID485317 (Broad Institute, 2010) are described below.

Among all 290,000 compounds or so, about 11,000 (3.8%) were called active. This is one part of a sample in which actives are shown more often than they occur.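 How the source made its calls: active means mean replicate inhibition above about 79%, with every replicate also reaching it (limit read from the data); inconclusive means only one of the two criteria met; inactive means mean below limit and not every replicate reaching it.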

This experiment deals with FAD-linked sulfhydryl oxidase ALR (Homo sapiens) (UniProt P55789). As to the kind of experiment: ALR-catalysed DTT oxidation blockers – biochemical, H2O2 detection, HRP-luminol luminescence, single point, primary screen (AID 485317). The conditions noted are these: purified ALR, hits give high values, concentration not given here.
Chain of FAD-linked sulfhydryl oxidase ALR (Homo sapiens) (P55789 whole entry, looked up): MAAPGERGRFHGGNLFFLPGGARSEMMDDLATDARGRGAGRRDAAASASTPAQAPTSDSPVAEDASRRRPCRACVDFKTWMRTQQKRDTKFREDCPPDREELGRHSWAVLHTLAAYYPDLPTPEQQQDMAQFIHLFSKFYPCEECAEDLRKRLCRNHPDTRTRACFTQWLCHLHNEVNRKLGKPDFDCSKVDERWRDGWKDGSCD
With `O=C(/C=C/c1ccc(F)cc1)NC(=S)NNC(=O)c1cccnc1`, the inhibition is 91.2% (active).

As for `O=C(Nc1ccc(S(=O)(=O)N2CCCCC2)cc1)C1CCN(C(=O)c2ccc(F)cc2)CC1`, the inhibition was -0.325% (inactive).

As for `COc1ccccc1-c1nnc2n1N=C(c1ccc(OC(F)F)c(OCC3CC3)c1)CS2`, the inhibition is 0.875% (inactive).

Turning to `CCOc1ccc(C(=O)Nc2cc(Cl)ccc2-n2cncn2)cc1OC`, the inhibition is -4.75% (inactive).

In the case of `Cc1ccc2nc(-c3cccc(Br)c3)cc(C(=O)Nn3cnnc3)c2c1`, the inhibition is 1.88% (inactive).

With `O=C(CNC(=O)c1cccnc1)N/N=C/c1cccnc1`, the inhibition is -3.02% (inactive).

Consider `O=C(CSc1nccn1-c1cccc(F)c1)NC1CCCC1`, for which the inhibition was -4.77% (inactive).

`Cc1ccc(S(=O)(=O)N2[C@@H](c3cccc4ccccc34)C(C(=O)O)=C[C@H]2C(C)(C)C)cc1`: the inhibition is 9.1% (inactive).

Turning to `CCc1nnc(NC(=O)c2cc(S(=O)(=O)N3CCCCC3)ccc2C)s1`, the inhibition was -5.04% (inactive).

Turning to `Cc1ccc(-n2[nH]c(C)c(/C=N/NC(=O)c3cccc([N+](=O)[O-])c3)c2=O)cc1C`, the inhibition is 97% (active).

As to `Cc1ccc(S(=O)(=O)NCCC(=O)NC2CCN(Cc3ccccc3)CC2)cc1`, the inhibition was 6.19% (inactive).

As to `COc1cc(/C=N/NC(=O)c2cc(C)n(-c3ccc(F)cc3)c2C)cc(OC)c1O`, the inhibition is 64% (inactive).

Turning to `CN(C)c1ccc(/C=N\S(=O)(=O)c2ccccc2)cc1`, the inhibition was 0.19% (inactive).

As for `Cc1ccc(NC(=O)COC(=O)C2CC2)cc1S(=O)(=O)N1CCOCC1`, the inhibition was 3.43% (inactive).

As for `NS(=O)(=O)c1ccc(N=Nc2c(O)[nH]c3ccc(Br)cc23)cc1`, the inhibition is -3.47% (inactive).

On to `COC(=O)N/N=C/c1ccc(/C=N/NC(=O)OC)cc1`, for which the inhibition is -1.28% (inactive).

As for `COc1ccc(C(=O)C2CCCN(C(=O)c3ccc(OC)o3)C2)c(C)c1` (centres undefined), the inhibition is -4% (inactive).

Regarding `COc1cc(/C=C2\Oc3ccc(C#Cc4ccc(O)cc4)cc3C2=O)cc(OC)c1`, the inhibition was 4.14% (inactive).

As for `COc1ccc(C(=O)NCc2ccc(C)cc2)cc1S(=O)(=O)N1CCCC1`, the inhibition is -2.12% (inactive).

As to `Cc1ccc(NC(=O)CSc2nnc(COc3ccccc3C)o2)cc1`, the inhibition is -0.274% (inactive).

Regarding `CCOC(=O)c1cc(C)nc(S(C)(=O)=O)c1C#N`, the inhibition is 15.5% (inactive).

Consider `CCCCN(C1CCS(=O)(=O)C1)S(=O)(=O)c1ccc(C(C)C)cc1` (centres undefined), for which the inhibition is -1.06% (inactive).

As for `O=C(NCc1cccc(Cl)c1)C1CCC(=O)N(C2CC2)C1` (centres undefined), the inhibition was -4.45% (inactive).

For the compound `COc1ccccc1-c1nn(Cc2ccccc2)cc1C(=O)N1CCN(c2ncccn2)CC1`, the inhibition was 1.87% (inactive).

Take `COc1ccc(CNC(=O)COC(=O)c2ccc(C)c(S(=O)(=O)N3CCOCC3)c2)cc1OC`: the inhibition is -7.49% (inactive).

For `COc1ccc(Nc2cc(Cl)ccc2C(=O)O)cn1`, the inhibition was 98.7% (active).

Consider `COC(=O)c1[nH]c2ccc(Br)cc2c1NC(=O)Oc1ccccc1`, for which the inhibition is 97.3% (active).

With `Cc1ccc(NC(=O)CS(=O)CC(=O)N(c2ccccc2)C(C)C(=O)NC2CCCC2)cc1` (centres undefined), the inhibition was -4.87% (inactive).

For `COc1cccc(NC(=O)Cn2c3ccc(F)cc3c3nc4n(c(=O)c32)CCS4)c1`, the inhibition was -3.06% (inactive).

Take `Cc1cccc(NC(=O)CSC(N)=O)c1C`: the inhibition is 98.7% (active).

As for `CCNC(=S)N1CCN(S(=O)(=O)c2ccc(Cl)s2)CC1`, the inhibition was -2.01% (inactive).

With `CCNC(=O)CSc1nc(-c2ccccc2)cs1`, the inhibition is -7.87% (inactive).

Consider `COc1ccc(S(=O)(=O)Nc2ccc3c(c2)OCO3)cc1Cl`, for which the inhibition was 9.92% (inactive).

As to `COc1ccc(-c2nc3c(s2)CCc2onc(-c4ccc(Br)cc4)c2-3)cc1`, the inhibition is -11% (inactive).

For `Cc1ccsc1-c1nc(CSCC(=O)NCCN2CCCC2)c(C)o1`, the inhibition is 97.8% (active).

For the compound `CCn1c(Cc2ccccc2)nnc1SCC(=O)Nc1ccccc1`, the inhibition was -28.7% (inactive).

Consider `O=C(NNc1ccccn1)c1ccc(Cl)nc1`, for which the inhibition is 91.6% (active).

For the compound `CN1c2ccc([N+](=O)[O-])cc2C(C)(C)C12C=Cc1cc(C(=O)O)ccc1O2` (centres undefined), the inhibition is 97.9% (active).

Consider `CC(Sc1nncn1C)C(=O)NCCC1=CCCCC1` (centres undefined), for which the inhibition was -2.34% (inactive).

On to `CC1(C)OC(=O)C(=CSc2ccc(C(C)(C)C)cc2)C(=O)O1`, for which the inhibition is 97.7% (active).

Consider `O=C(COC(=O)/C=C/c1ccc(Br)o1)Nc1cccc(S(=O)(=O)N2CCOCC2)c1`, for which the inhibition was -1.78% (inactive).

As to `CCOc1ccc(C(=O)CCC(=O)NC2=NCCS2)cc1`, the inhibition is 2.64% (inactive).

With `COc1ccc(NC(=O)CN(C)C(=O)c2cc(-c3ccc(C)o3)nc3ccccc23)cc1`, the inhibition is -3.77% (inactive).

For the compound `Cc1noc(C)c1S(=O)(=O)N(C)C[C@H]1Oc2ccc(NC(=O)C3CCCCC3)cc2C(=O)N([C@H](C)CO)C[C@@H]1C`, the inhibition is 0.231% (inactive).

`CC(=O)NCCNC(=O)c1cc(-c2cccc3ccccc23)nc2ccccc12`: the inhibition is -1.4% (inactive).

`COc1ccccc1C(=O)COC(=O)COc1ccc(C#N)cc1`: the inhibition was 10.4% (inactive).

In the case of `C=CCOc1cccc(C2C(C(=O)c3ccc(C)o3)=C(O)C(=O)N2c2nnc(C)s2)c1` (centres undefined), the inhibition is 92.9% (active).

On to `NS(=O)(=O)c1ccc(NC(=O)COC(=O)C2(c3ccc(F)cc3)CCCC2)cc1`, for which the inhibition was -14.8% (inactive).

For `COCCCn1c(CCC(=O)O)ccc1-c1ccc(F)cc1`, the inhibition was 22.3% (inactive).

Consider `Cc1ccc(-c2cc(C(=O)N/N=C/C=C/c3ccco3)c3ccccc3n2)cc1C`, for which the inhibition was -5.26% (inactive).

Turning to `COc1ccc(-n2c(-c3ccc(OC)c(OC)c3)n[nH]c2=S)cc1`, the inhibition is 94% (active).

As for `COc1ccc(-n2cc(CNC3CCOCC3)c(-c3cccc(F)c3)n2)cc1`, the inhibition was -7% (inactive).

For the compound `Cc1ccc(N2NC(=O)/C(=C/C=C/c3ccco3)C2=O)cc1C`, the inhibition was 97.4% (active).

As for `Cc1ccsc1C(=O)NC1CCCCC1C` (centres undefined), the inhibition is -1.25% (inactive).

Consider `CCCCn1c(N)c(N(CCOC)C(=O)c2cccc(S(=O)(=O)N(C)c3ccccc3)c2)c(=O)[nH]c1=O`, for which the inhibition is -2.15% (inactive).

In the case of `COCC(=O)N=Nc1c(O)[nH]c2ccccc12`, the inhibition is -3.07% (inactive).

For `Cc1ccc(C)c(NC(=O)COC(=O)c2nn(C)c(=O)c3ccccc23)c1`, the inhibition was -9.61% (inactive).

For the compound `Cc1ccc(-c2nc(CSCC(=O)NC3CCN(Cc4ccccc4)CC3)c(C)o2)cc1`, the inhibition was 99.5% (active).

In the case of `CC(=O)Nc1cccc(NC(=O)CSc2nccn2Cc2ccc(F)cc2)c1`, the inhibition is 98.1% (active).

As to `CC(=O)C1=C(C)NC2=C(C(=O)CC(C)(C)C2)C1C` (centres undefined), the inhibition was -3.96% (inactive).

In the case of `Cc1ccc2nc(-c3ccccc3)cc(C(=O)O)c2c1`, the inhibition is 89.7% (active).

Take `Cc1ccc(S(=O)(=O)CC(=O)Nc2nnc(C)s2)cc1`: the inhibition was -1.7% (inactive).

For `CCOC(=O)c1[nH]c2ccc(OC)cc2c1NC(=O)CCN1CCN(Cc2ccccc2)CC1`, the inhibition was 24.1% (inactive).

Take `Oc1ccc(-c2nnc(Nc3ccccc3)c3ccccc23)cc1`: the inhibition is 98.8% (active).

Regarding `O=C(CN1CCOc2ccccc21)N1CCC(Cc2ccccc2)CC1`, the inhibition was 98.1% (active).

As to `Cc1ccc(S(=O)(=O)N2CCN(C(=O)c3ccccc3-c3nc4ccccc4s3)CC2)c(C)c1`, the inhibition is -15.3% (inactive).

`O=C(OCC(=O)N1CCc2ccccc21)c1ccc([N+](=O)[O-])cc1`: the inhibition was -3.86% (inactive).

As for `Cc1cccc(Nc2nnc(SCC(=O)c3c(N)n(C4CC4)c(=O)[nH]c3=O)s2)c1C`, the inhibition is -3.29% (inactive).

On to `COc1ccc(C(=O)N(Cc2ccccc2)c2ccc(C)cc2)cc1S(=O)(=O)N1CCOCC1`, for which the inhibition is 18.8% (inactive).

On to `Cc1cc(NC(=O)C(C)SCC(=O)Nc2ccccc2N2CCCCC2)no1` (centres undefined), for which the inhibition was 2.47% (inactive).

On to `CCCCCCCN=C(C)c1ccccc1O`, for which the inhibition was -17.6% (inactive).

Take `COc1ccc(C(=O)NCc2ccccc2C)cc1S(=O)(=O)NC1CCCC1`: the inhibition is -15.1% (inactive).

Turning to `OC(CN1C2=NCCCN2c2ccccc21)c1ccc(Br)cc1` (centres undefined), the inhibition is 9.53% (inactive).

Turning to `CC(NC(=O)COC(=O)c1ccc2ccccc2n1)c1ccccc1` (centres undefined), the inhibition is -0.035% (inactive).

In the case of `CC1CC1C(=O)OCC(=O)Nc1cccc(F)c1` (centres undefined), the inhibition was -3.36% (inactive).

Regarding `CC1(C)C/C(=N/Nc2ccc([N+](=O)[O-])cc2[N+](=O)[O-])C(C)(C)O1`, the inhibition is -14.3% (inactive).

Turning to `CC(C)(C)Oc1ccccc1Nc1nc(NCCO)nc(N2CCCC2)n1`, the inhibition is 6.57% (inactive).

As for `CCC[C@H]1CCCC/C=C\CCCC(=O)OCCN1C(=O)OC(C)(C)C`, the inhibition was -2.32% (inactive).

As to `CCOC(=O)C1CCN(CC(=O)Nc2ccc(OC)c(S(=O)(=O)N3CCCCC3)c2)CC1`, the inhibition was -8.75% (inactive).

For `COc1cc(/C=N\Nc2nc(-c3cccs3)c(NC(C)=O)s2)ccc1O`, the inhibition is 98.9% (active).

As for `COc1cccc(C2=CC(=O)C[C@H](c3ccc(OC)c(OC)c3)C2)c1`, the inhibition was -2.35% (inactive).

As to `COc1ccc2oc(-c3cccc(NC(=O)CSc4ccc(Cl)cc4)c3)nc2c1`, the inhibition was -8.13% (inactive).

As for `O=C(Nc1cccc([N+](=O)[O-])c1)Nn1cnnc1`, the inhibition is -12.6% (inactive).

In the case of `Cc1cc(=O)oc2cc(OCC3CC(c4ccccc4Cl)=NO3)ccc12` (centres undefined), the inhibition was 97.9% (active).

As for `O=C(CNC(=O)C1COc2ccccc2O1)N/N=C/c1cc(Br)c(O)c(Br)c1` (centres undefined), the inhibition is 66.1% (inactive).

On to `COc1cc(C(=O)NCc2nnc(SCC(=O)Nc3nc4ccc(C)cc4s3)o2)cc(OC)c1OC`, for which the inhibition is 96.6% (active).

As for `Cc1ccc(NC(=O)CSc2nc(CSc3ccc(C)cc3)cc(=O)[nH]2)cc1`, the inhibition was 6.9% (inactive).

In the case of `O=C(NCc1ccco1)c1ccc([N+](=O)[O-])cc1Cl`, the inhibition is -19% (inactive).

`CCCCOc1ccc(NC(=O)CSCC(=O)OCC)cc1`: the inhibition is 98.6% (active).

Take `O=C(N/C(=C\c1ccc(F)cc1)C(=O)N1CCCCCC1)c1ccccc1`: the inhibition is 39.9% (inactive).

In the case of `OCC(O)CN(c1ccccc1)c1ccccc1` (centres undefined), the inhibition was 99% (active).

For `COc1ccc(N2CCN(C(=O)CN3C(=O)COc4ccccc43)CC2)cc1`, the inhibition is 38% (inactive).

For `CCc1cccc(NC(=O)COC(=O)C2CCN(c3ccc(C(F)(F)F)cn3)CC2)c1`, the inhibition is -1.14% (inactive).

`CC(=O)N1CCCc2cc(S(=O)(=O)CCC(=O)N3CCN(c4ccccc4)CC3)ccc21`: the inhibition is 61.3% (inactive).

In general, inhibition refers to the change of the read-out against control, counted positive when it falls.
